Reference: PubChem BioAssay
Active and inactive are the calls of the source.

Experiments:
[1] = tested on: PRMT1 (protein arginine N-methyltransferase 1); assay: small molecules binding arginine methyltransferase PRMT1 – biochemical, small-molecule microarray, 635 nm fluorescence, primary screen (AID 1088); details: higher = more signal;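 further: binding of Prmt1 protein to compounds spotted on small-molecule microarray slides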
[2] = growth effects on S. cerevisiae YJM789 – YJM789 clinical isolate, OD600, 24 h, basal, primary screen (AID 1089); details: higher = more signal, called active from +8 up or from −8 down;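 further: growth of clinical yeast isolate S. cerevisiae YJM 789 seeded 1000 cells per well; test concentration not given here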
[3] = S. pombe growth modifiers, basal conditions – strain 972, OD600, 24 h, no modulator, primary screen (AID 1090);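 further: basal condition with compound alone and no growth modifier present; test concentration not given here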; details: S. pombe 972 growth, higher = more signal, called active from +8 up or from −8 down
[4] = budding yeast growth modifiers under rapamycin – strain BY4716, OD600, 96 h, primary screen (AID 1091); further: test concentration not given here; details: S. cerevisiae BY4716 + rapamycin, higher = more signal, called active from +8 up or from −8 down
[5] = target: Torsin-1A-interacting protein 2 (Homo sapiens) (UniProt Q8NFQ8); assay: small molecules binding lysate-expressed LULL1 – cell lysate, human LULL1 lysate, 635/667 nm fluorescence, primary screen (AID 1092); details: small-molecule microarray, hLULL1 lysate binding, 635 nm fluorescence; higher = more signal;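 further: probe is lysate of COS7 cells overexpressing human LULL1; score merges per-feature 667 nm fluorescence with signal-to-noise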
[6] = optical density change of DRC41 E. coli – strain DRC41, OD650, 24 h, E. coli filamentation project, primary screen (AID 1093);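 further: MC1000 strain lacking acrAB efflux and sulA so SOS filamentation is blocked; test concentration not given here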; details: E. coli DRC41 growth, higher = more signal, called active from +8 up or from −8 down
[7] = probe aLefty2 binding to arrayed compounds – biochemical, biotinylated probe, 635/667 nm fluorescence, primary screen (AID 1094); details: small-molecule microarray, higher = more signal;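 further: score merges spot fluorescence near 667 nm with spot signal-to-noise ratio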
[8] = tested on: Noggin (protein binding on small-molecule microarray); assay: small molecules binding Noggin protein – biochemical, 635/667 nm fluorescence, primary screen (AID 1095); details: 635 nm fluorescence, higher = more signal;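 further: score merges 667 nm feature fluorescence with signal to noise over triplicate slides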
[9] = target: Neurogenic locus notch homolog protein 3 (Homo sapiens) (UniProt Q9UM47); assay: small molecules binding NOTCH3 protein – biochemical, 635/667 nm fluorescence, primary screen (AID 1096); details: small-molecule microarray, 635 nm fluorescence, higher = more signal
[10] = probe aEGFR binding to arrayed compounds – biochemical, biotinylated probe, 635/667 nm fluorescence, primary screen (AID 1097); details: small-molecule microarray, higher = more signal;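 further: probe is a biotinylated anti-EGFR antibody binding compounds printed on slides; score combines fluorescence near 667 nm and signal to noise of each spot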
[11] = tested on: Plasmodium falciparum Sir2 (PF13_0152, Sir2A); assay: Plasmodium falciparum Sir2A binding compounds – biochemical, small-molecule microarray, 635 nm fluorescence, primary screen (AID 1098); details: fluorescence 635 nm, higher = more signal;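 further: score merges spot fluorescence intensity with its signal-to-noise ratio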
[12] = probe aDKK1 binding to arrayed compounds – biochemical, biotinylated probe, 635/667 nm fluorescence, primary screen (AID 1099); details: small-molecule microarray, higher = more signal;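 further: score merges 667nm spot fluorescence with signal to noise across triplicate slides; reference of the scale not given here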
[13] = probe aCHRDL2 binding to arrayed compounds – biochemical, biotinylated probe, 635/667 nm fluorescence, primary screen (AID 1100); details: small-molecule microarray, higher = more signal
[14] = change in splice reporter luminescence, either direction, cell-based, HEK293, spliceosome inhibition project, primary screen (AID 1101); details: HEK293 splicing luciferase reporter, 24 h, higher = more signal, called active from +8 up or from −8 down;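 further: HEK293 cells carrying a splicing-competent luciferase reporter gene; test concentration not given here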
[15] = target: Fibroblast growth factor 10 (Homo sapiens) (UniProt O15520); assay: compounds binding fibroblast growth factor 10 – biochemical, small-molecule microarray, 635 nm fluorescence, primary screen (AID 1102); details: FGF10 binding, fluorescence 635 nm, higher = more signal
[16] = tested on: glycogen synthase kinase-3 (GSK3A per assay name; protocol says GSK3B); assay: compounds binding glycogen synthase kinase-3 – biochemical, small-molecule microarray, 635 nm fluorescence, GSK3A, primary screen (AID 1103); details: fluorescence 635 nm, higher = more signal; further: the record names both GSK3A and GSK3B
[17] = target: Epidermal growth factor receptor (Homo sapiens) (UniProt P00533); assay: compounds binding epidermal growth factor receptor – biochemical, small-molecule microarray, 635 nm fluorescence, primary screen (AID 1104); details: EGFR binding, higher = more signal;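 further: score merges 667 nm emission intensity with spot signal to noise over triplicate slides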
[18] = target: Follistatin-related protein 3 (Homo sapiens) (UniProt O95633); assay: compounds binding follistatin-related protein 3 – biochemical, small-molecule microarray, 635 nm fluorescence, primary screen (AID 1105); details: FSTL3 binding, higher = more signal;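 further: score merges emission near 667 nm and signal to noise per printed spot across three slides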
[19] = target: Dickkopf-related protein 1 (Homo sapiens) (UniProt O94907); assay: small molecules binding DKK1 protein – biochemical, small-molecule microarray, 635 nm fluorescence scan, primary screen (AID 1106); details: higher = more signal;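 further: score merges emission near 667 nm with signal to noise over three replicate slides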
[20] = tested on: Inhibin beta A chain (activin A); assay: small molecules binding activin A – biochemical, small-molecule microarray, 635 nm fluorescence scan, primary screen (AID 1107); details: INHBA, higher = more signal;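 further: mouse activin A protein probed at 4.33 µg/mL on printed slides; score merges bound-protein fluorescence near 667 nm with spot signal-to-noise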

Sequence of Torsin-1A-interacting protein 2 (Homo sapiens) (Q8NFQ8 whole entry, looked up): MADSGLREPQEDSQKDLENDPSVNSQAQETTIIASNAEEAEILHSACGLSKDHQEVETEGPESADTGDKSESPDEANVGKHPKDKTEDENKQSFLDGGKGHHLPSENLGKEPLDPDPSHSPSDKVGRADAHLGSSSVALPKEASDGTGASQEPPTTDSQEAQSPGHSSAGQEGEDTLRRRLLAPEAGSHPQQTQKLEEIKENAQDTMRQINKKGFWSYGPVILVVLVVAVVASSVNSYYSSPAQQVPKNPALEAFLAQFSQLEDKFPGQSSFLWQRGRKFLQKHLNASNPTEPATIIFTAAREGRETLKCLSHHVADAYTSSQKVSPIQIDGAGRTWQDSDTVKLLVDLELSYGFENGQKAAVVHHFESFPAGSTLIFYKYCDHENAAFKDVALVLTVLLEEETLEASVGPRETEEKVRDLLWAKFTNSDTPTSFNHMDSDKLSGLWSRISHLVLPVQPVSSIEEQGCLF
Sequence of Fibroblast growth factor 10 (Homo sapiens) (O15520 whole entry, looked up): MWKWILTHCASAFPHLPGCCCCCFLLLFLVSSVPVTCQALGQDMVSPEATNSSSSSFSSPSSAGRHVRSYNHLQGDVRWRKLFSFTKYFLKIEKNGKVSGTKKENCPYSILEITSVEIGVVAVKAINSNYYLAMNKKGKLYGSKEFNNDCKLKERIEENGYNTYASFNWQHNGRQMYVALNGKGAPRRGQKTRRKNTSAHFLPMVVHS
Sequence of Dickkopf-related protein 1 (Homo sapiens) (O94907 whole entry, looked up): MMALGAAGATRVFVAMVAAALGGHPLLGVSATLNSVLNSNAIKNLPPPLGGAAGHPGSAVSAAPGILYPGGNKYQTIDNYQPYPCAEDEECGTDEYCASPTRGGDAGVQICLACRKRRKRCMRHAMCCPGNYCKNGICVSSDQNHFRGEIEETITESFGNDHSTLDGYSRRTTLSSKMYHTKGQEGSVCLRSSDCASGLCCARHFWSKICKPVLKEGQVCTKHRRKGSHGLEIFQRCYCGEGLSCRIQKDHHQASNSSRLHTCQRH
Sequence of Epidermal growth factor receptor (Homo sapiens) (P00533 whole entry, looked up): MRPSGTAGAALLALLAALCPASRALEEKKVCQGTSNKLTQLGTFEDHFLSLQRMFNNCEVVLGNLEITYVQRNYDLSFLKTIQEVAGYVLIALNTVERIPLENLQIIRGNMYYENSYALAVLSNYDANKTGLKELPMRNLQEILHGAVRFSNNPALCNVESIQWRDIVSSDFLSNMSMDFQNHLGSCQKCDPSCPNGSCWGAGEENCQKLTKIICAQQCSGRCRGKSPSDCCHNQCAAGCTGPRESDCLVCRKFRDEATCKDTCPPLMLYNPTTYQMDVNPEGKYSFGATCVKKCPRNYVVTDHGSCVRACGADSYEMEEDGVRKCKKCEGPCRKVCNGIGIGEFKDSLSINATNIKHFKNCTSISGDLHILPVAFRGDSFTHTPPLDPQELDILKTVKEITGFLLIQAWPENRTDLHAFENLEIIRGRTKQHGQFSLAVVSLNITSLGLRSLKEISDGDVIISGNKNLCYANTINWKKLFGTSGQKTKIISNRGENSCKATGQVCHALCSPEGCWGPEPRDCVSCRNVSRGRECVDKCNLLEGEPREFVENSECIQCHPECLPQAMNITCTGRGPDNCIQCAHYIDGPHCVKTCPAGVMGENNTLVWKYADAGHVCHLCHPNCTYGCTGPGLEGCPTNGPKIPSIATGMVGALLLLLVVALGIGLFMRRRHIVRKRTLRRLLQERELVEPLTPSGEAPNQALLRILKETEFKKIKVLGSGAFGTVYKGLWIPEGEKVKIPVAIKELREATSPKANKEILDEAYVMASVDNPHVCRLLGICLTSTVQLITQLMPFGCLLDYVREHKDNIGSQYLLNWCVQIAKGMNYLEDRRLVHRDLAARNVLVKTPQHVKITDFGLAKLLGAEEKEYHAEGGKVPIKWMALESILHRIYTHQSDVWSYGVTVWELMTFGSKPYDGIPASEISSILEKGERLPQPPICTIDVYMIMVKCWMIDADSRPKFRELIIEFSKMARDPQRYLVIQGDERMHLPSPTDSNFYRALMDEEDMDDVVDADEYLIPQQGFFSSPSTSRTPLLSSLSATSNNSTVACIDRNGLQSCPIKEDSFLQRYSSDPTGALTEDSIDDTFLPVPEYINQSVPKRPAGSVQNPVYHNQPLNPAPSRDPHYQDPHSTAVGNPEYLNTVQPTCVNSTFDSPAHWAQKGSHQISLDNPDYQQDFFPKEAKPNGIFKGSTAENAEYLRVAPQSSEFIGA
Sequence of Neurogenic locus notch homolog protein 3 (Homo sapiens) (Q9UM47 whole entry, looked up): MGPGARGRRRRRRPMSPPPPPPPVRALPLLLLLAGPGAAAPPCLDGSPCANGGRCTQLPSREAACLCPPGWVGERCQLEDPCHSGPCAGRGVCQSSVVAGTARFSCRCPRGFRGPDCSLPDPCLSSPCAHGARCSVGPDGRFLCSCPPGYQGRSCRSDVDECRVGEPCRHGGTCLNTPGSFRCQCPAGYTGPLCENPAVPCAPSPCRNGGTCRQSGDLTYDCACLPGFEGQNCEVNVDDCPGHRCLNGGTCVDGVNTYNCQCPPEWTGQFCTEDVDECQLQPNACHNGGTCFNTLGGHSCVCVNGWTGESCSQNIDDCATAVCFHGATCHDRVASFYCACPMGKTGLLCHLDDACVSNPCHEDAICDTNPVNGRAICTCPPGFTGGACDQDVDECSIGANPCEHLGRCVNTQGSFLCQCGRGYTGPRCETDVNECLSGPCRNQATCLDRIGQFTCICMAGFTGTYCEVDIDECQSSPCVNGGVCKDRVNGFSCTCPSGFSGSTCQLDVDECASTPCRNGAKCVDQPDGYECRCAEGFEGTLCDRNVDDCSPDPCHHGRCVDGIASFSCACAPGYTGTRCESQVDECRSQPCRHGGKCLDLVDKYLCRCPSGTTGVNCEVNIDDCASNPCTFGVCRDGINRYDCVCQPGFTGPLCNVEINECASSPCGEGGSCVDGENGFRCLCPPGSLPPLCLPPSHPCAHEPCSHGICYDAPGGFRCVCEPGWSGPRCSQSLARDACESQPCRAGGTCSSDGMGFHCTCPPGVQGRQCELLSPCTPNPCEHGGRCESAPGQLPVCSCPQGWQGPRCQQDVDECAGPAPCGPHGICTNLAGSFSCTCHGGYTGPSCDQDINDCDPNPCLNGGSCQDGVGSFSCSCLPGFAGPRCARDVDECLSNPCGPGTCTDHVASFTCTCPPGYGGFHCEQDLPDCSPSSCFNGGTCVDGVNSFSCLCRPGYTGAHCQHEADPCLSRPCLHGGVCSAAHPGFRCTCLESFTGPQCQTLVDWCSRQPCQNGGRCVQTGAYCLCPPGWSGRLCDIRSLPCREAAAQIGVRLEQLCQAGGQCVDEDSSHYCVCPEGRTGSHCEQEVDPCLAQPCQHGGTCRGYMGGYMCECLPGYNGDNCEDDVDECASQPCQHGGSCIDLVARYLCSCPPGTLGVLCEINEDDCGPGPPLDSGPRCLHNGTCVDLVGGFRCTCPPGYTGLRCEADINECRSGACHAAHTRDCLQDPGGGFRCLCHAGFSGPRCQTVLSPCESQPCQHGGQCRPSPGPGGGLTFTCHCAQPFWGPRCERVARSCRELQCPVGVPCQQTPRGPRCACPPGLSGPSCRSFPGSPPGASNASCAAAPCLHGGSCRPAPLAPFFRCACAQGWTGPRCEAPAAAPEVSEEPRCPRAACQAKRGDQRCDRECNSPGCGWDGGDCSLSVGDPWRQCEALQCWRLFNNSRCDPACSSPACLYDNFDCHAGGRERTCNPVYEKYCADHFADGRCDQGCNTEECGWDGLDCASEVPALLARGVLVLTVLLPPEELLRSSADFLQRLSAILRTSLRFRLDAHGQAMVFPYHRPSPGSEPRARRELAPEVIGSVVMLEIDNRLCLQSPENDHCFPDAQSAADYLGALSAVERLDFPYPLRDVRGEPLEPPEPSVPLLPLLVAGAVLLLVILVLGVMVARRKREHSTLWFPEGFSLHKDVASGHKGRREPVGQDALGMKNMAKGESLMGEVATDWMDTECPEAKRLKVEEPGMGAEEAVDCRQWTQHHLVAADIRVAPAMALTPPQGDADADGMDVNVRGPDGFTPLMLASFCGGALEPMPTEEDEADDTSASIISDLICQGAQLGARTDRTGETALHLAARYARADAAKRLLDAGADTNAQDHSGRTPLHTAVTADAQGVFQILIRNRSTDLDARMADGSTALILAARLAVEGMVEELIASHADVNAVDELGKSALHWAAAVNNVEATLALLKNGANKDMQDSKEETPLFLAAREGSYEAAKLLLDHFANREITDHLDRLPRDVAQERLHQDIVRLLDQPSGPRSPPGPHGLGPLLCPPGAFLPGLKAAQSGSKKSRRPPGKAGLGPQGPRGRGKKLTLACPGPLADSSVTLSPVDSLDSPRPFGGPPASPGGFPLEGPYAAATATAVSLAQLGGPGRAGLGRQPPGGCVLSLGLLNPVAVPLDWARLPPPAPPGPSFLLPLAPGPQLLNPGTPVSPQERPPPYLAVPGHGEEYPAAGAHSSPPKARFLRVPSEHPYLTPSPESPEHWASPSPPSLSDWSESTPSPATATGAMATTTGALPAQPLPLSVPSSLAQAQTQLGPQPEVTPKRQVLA
Sequence of Follistatin-related protein 3 (Homo sapiens) (O95633 whole entry, looked up): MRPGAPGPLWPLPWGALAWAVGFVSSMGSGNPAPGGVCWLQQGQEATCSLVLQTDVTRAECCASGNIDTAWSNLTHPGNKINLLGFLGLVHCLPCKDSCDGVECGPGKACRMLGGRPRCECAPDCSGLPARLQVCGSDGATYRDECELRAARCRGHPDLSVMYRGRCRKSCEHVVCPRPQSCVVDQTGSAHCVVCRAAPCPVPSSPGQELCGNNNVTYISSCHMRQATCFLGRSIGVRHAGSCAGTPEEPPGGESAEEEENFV

COCCOC(=O)N1C(=O)[C@@]2(c3cc(C#CCNC(N)=O)ccc31)[C@H](c1ccc(OCCO)cc1)N1[C@H](c3ccccc3)[C@H](c3ccccc3)OC(=O)[C@H]1[C@@H]2C(N)=O
composite z-score [1]: 0.981 | z-score [2]: 2.18 (inactive) | z-score [3]: 1.16 (inactive) | z-score [4]: 2.29 (inactive) | composite z-score [5]: 1.92 | z-score [6]: 1.11 (inactive) | composite z-score [7]: 0.221 | composite z-score [8]: 0.228 | composite z-score [9]: 0.542 | composite z-score [10]: 0.387 | composite z-score [11]: 0.826 | composite z-score [12]: 0.695 | composite z-score [13]: 0.435 | z-score [14]: 0.928 (inactive) | composite z-score [15]: 0.748 | composite z-score [16]: -0.0886 | composite z-score [17]: 1.14 | composite z-score [18]: 0.455 | composite z-score [19]: 0.204 | composite z-score [20]: 1.07

CC(C)C(CO)N1C(=O)[C@@H]2[C@H]3C(=O)OCC=C[C@H]3OC23C=CCN(C(C)(C)C)C(=O)[C@@H]13 (stereo not given in full)
composite z-score [1]: -0.0274 | z-score [2]: 0.027 (inactive) | z-score [3]: 0.0191 (inactive) | z-score [4]: 0.754 (inactive) | composite z-score [5]: -0.963 | z-score [6]: -0.7 (inactive) | composite z-score [7]: -0.168 | composite z-score [8]: -0.122 | composite z-score [9]: -0.0022 | composite z-score [10]: -0.144 | composite z-score [11]: 1.45 | composite z-score [12]: -0.293 | composite z-score [13]: -0.348 | z-score [14]: 0.454 (inactive) | composite z-score [15]: -1.07 | composite z-score [16]: -1.57 | composite z-score [17]: -0.257 | composite z-score [18]: -0.21 | composite z-score [19]: -0.181 | composite z-score [20]: 0.83

COc1ccc([Si](C)(C)[C@@H]2[C@@H](CCn3cc([C@H](O)c4ccccc4)nn3)O[C@]3(C(=O)N(c4ccccc4)c4ccccc43)[C@H]2C)cc1
composite z-score [1]: 1.11 | z-score [2]: -0.613 (inactive) | z-score [3]: -0.101 (inactive) | z-score [4]: 1.43 (inactive) | composite z-score [5]: 0.986 | z-score [6]: 1.15 (inactive) | composite z-score [7]: -0.0998 | composite z-score [8]: 0.431 | composite z-score [9]: 0.281 | composite z-score [10]: -0.0452 | composite z-score [11]: 0.548 | composite z-score [12]: -0.016 | composite z-score [13]: -0.142 | z-score [14]: -1.18 (inactive) | composite z-score [15]: 0.23 | composite z-score [16]: -0.15 | composite z-score [17]: -0.302 | composite z-score [18]: 0.115 | composite z-score [19]: 0.181 | composite z-score [20]: 0.372

COCC(=C=CC[C@@H](O)c1ccc(OCCO)cc1)CCO
composite z-score [1]: 0.271 | z-score [2]: 0.177 (inactive) | z-score [3]: 0.0708 (inactive) | z-score [4]: -0.18 (inactive) | composite z-score [5]: 1.73 | z-score [6]: 0.802 (inactive) | composite z-score [7]: -0.132 | composite z-score [8]: 0.913 | composite z-score [9]: 0.622 | composite z-score [10]: -0.125 | composite z-score [11]: 1.67 | composite z-score [12]: -0.0695 | composite z-score [13]: -0.113 | z-score [14]: 1.12 (inactive) | composite z-score [15]: 1.27 | composite z-score [16]: -0.155 | composite z-score [17]: -0.265 | composite z-score [18]: 0.409 | composite z-score [19]: 0.299 | composite z-score [20]: 0.892

CC(CO)N1C(=O)[C@@H]2[C@H]3C(=O)OCC=C[C@H]3OC23C=CCN(c2ccc(Cl)cc2)C(=O)[C@@H]13 (stereo not given in full)
composite z-score [1]: -0.421 | z-score [2]: -0.686 (inactive) | z-score [3]: -0.244 (inactive) | z-score [4]: -0.404 (inactive) | composite z-score [5]: -0.391 | z-score [6]: 0.612 (inactive) | composite z-score [7]: 0 | composite z-score [8]: -2.26 | composite z-score [9]: -1.05 | composite z-score [10]: -0.297 | composite z-score [11]: 1.93 | composite z-score [12]: -0.125 | composite z-score [13]: 0.837 | z-score [14]: -0.00913 (inactive) | composite z-score [15]: -1.59 | composite z-score [16]: -0.501 | composite z-score [17]: -2.15 | composite z-score [18]: -2.43 | composite z-score [19]: -1.92 | composite z-score [20]: -3.56

O=C1OCCC/C=C\[C@H]2OC34C=CCN(c5ccc6ccccc6c5)C(=O)[C@H]3N(CCCO)C(=O)[C@@H]4C12 (stereo not given in full)
composite z-score [1]: 0.463 | z-score [2]: -1.59 (inactive) | z-score [3]: -0.647 (inactive) | z-score [4]: -0.597 (inactive) | composite z-score [5]: 0.969 | z-score [6]: -0.377 (inactive) | composite z-score [7]: -0.091 | composite z-score [8]: -0.534 | composite z-score [9]: 0.0065 | composite z-score [10]: -0.195 | composite z-score [11]: 0.548 | composite z-score [12]: -0.326 | composite z-score [13]: 0.445 | z-score [14]: 0.752 (inactive) | composite z-score [15]: -0.365 | composite z-score [16]: -0.216 | composite z-score [17]: -0.315 | composite z-score [18]: -0.451 | composite z-score [19]: -1.31 | composite z-score [20]: 0.479

CCCNC(=O)[C@@]1(Sc2ccc(C)cc2)CC(=O)N(C(C)C)[C@@H]1c1ccc(CO)cc1I
composite z-score [1]: 1.28 | z-score [2]: -1.08 (inactive) | z-score [3]: -0.877 (inactive) | z-score [4]: 1.79 (inactive) | composite z-score [5]: 2.73 | z-score [6]: -0.157 (inactive) | composite z-score [7]: 0.0444 | composite z-score [8]: -0.719 | composite z-score [9]: -1.2 | composite z-score [10]: -0.252 | composite z-score [11]: 0.0404 | composite z-score [12]: 0.832 | composite z-score [13]: 1.37 | z-score [14]: -0.0862 (inactive) | composite z-score [15]: -0.72 | composite z-score [16]: -1.33 | composite z-score [17]: -1.71 | composite z-score [18]: -1.35 | composite z-score [19]: -2.76 | composite z-score [20]: 0.448

COc1ccc(C(O)C2C=CC3C(=O)N(c4ccccc4)C(=O)C3N2Nc2ccccc2)cc1 (stereo not given)
composite z-score [1]: 1.53 | z-score [2]: 0.219 (inactive) | z-score [3]: -0.24 (inactive) | z-score [4]: 0.211 (inactive) | composite z-score [5]: 3.6 | z-score [6]: -0.701 (inactive) | composite z-score [7]: 0.191 | composite z-score [8]: 0.505 | composite z-score [9]: 1.05 | composite z-score [10]: -0.0382 | composite z-score [11]: 0.97 | composite z-score [12]: -0.0903 | composite z-score [13]: 0.637 | z-score [14]: 1.68 (inactive) | composite z-score [15]: 1.31 | composite z-score [16]: 0.592 | composite z-score [17]: 0.199 | composite z-score [18]: 1.37 | composite z-score [19]: -0.0198 | composite z-score [20]: 1.04

CCCC=C(CCC)[C@@H](NC(=O)CCc1ccccc1)c1ccc(C(F)(F)F)cc1
composite z-score [1]: 1.1 | z-score [2]: -0.296 (inactive) | z-score [3]: -1.19 (inactive) | z-score [4]: 0.654 (inactive) | composite z-score [5]: 3.4 | z-score [6]: -0.604 (inactive) | composite z-score [7]: 0.201 | composite z-score [8]: 0.0368 | composite z-score [9]: 1.12 | composite z-score [10]: -0.0423 | composite z-score [11]: 1.08 | composite z-score [12]: 0.256 | composite z-score [13]: 0.995 | z-score [14]: -1.57 (inactive) | composite z-score [15]: 0.527 | composite z-score [16]: 1.28 | composite z-score [17]: 0.0694 | composite z-score [18]: 0.574 | composite z-score [19]: -0.429 | composite z-score [20]: 0.724

[N-]=[N+]=Nc1ccccc1[C@@H]1OC(c2ccc(OCCCO)cc2)=N[C@]1(Cc1ccccc1)C(=O)NCc1ccccc1
composite z-score [1]: 1.47 | z-score [2]: -1.79 (inactive) | z-score [3]: -0.27 (inactive) | z-score [4]: 3.07 (inactive) | composite z-score [5]: 3.43 | z-score [6]: -0.0484 (inactive) | composite z-score [7]: 0.298 | composite z-score [8]: 0.849 | composite z-score [9]: 1.11 | composite z-score [10]: 0.454 | composite z-score [11]: 1.57 | composite z-score [12]: 1.24 | composite z-score [13]: 1.37 | z-score [14]: 0.459 (inactive) | composite z-score [15]: 1.02 | composite z-score [16]: 1.06 | composite z-score [17]: 0.0762 | composite z-score [18]: 0.395 | composite z-score [19]: 0.0944 | composite z-score [20]: 0.604
